About 83,000 compounds went through this panel and 20% of them were active in at least one assay; those are over-represented in the sample as a whole.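 Cells were grown in 96-well plates and exposed to the test compound at a single concentration for 48 hours; results are reported as percent growth, with values below 10 considered active.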 Values without a mark were called inactive. Calls of active or inactive are those of the source.
Each compound was assayed on MDA-MB-468 breast (assay: NCI-60 one-dose screen, 48 h (100 = growth as untreated, 0 = no growth, -100 = all killed)). Settings: 10 µM unless noted.

Question: How did the growth turn out when `O=C(Oc1ccccc1)c1cc(O)c(O)c(O)c1` was run?
Answer: The growth was 71.7%.

Question: How did the growth turn out when `COc1ccc(-c2nc(SCC(C)C)nc(Nc3ccc(C)cc3)c2C#N)cc1` was run?
Answer: Its growth is 71.1%.

Question: Which growth does the source give for `CCn1c(SC/C(=N/O)c2ccccc2)nnc1-c1ccccc1` here?
Answer: The growth was 108%.

Question: For `COc1cc(CSc2nc3ccc(C)cc3c(=O)n2Cc2ccccc2)cc(OC)c1OC`, which growth is on record?
Answer: The growth was -25.1% (active).

Question: Which growth does the source give for `CCCCC(C=O)(C=C=C(C)C)CC` (centres undefined) here?
Answer: Its growth is 108%.

Question: Which growth does the source give for `C=C1C(=O)O[C@H]2[C@H]1CC/C(COC(=O)NCCc1ccc(Br)cc1)=C\CC[C@@]1(C)O[C@@H]21` here?
Answer: Its growth is 4.63% (active).

Question: For `CC1(C)CC(=O)c2c(nn(-c3ccc(Br)cc3)c2-c2cn(-c3ccccc3)nc2-c2cccnc2)C1`, which growth is on record?
Answer: Its growth is 107%.

Question: `CN(C)c1ccc(N=Nc2ccccn2)c(O)c1` was tested. Which growth did it give?
Answer: The growth was 3.89% (active).

Question: How did the growth turn out when `Cc1nn(-c2ccccc2)c2nc3nc4c(c(N)c3c(-c3ccc(Cl)cc3)c12)CCC4` was run?
Answer: The growth was 99.3%.

Question: Which growth does the source give for `C=C(C)[C@@H]1CC[C@]2(CNCCO)CC[C@]3(C)[C@H](CC[C@@H]4[C@@]5(C)CCC(N)[C@@](C)(CO)[C@@H]5CC[C@]43C)[C@@H]12` (some centres undefined) here?
Answer: The growth was -86.8% (active).

Question: `CC(C)c1cccc(C#N)c1` was tested. Which growth did it give?
Answer: Its growth is 99.4%.

Question: With `CC(=O)Oc1ccc(Nc2c3ccccc3nc3ccccc23)cc1` as the compound, how does the growth read?
Answer: The growth was -25.6% (active).

Question: With `CO/N=C(/C(=O)NC1C(=O)N2C(C(=O)O)=C(COC(N)=O)CSC12)c1ccco1` (centres undefined) as the compound, how does the growth read?
Answer: Its growth is 109%.

Question: `C[C@@H](NC(=O)[C@@H](CC(=O)N1CCC(N2CCCCC2)CC1)N1C(=O)[C@@H](N2C(=O)OC[C@@H]2c2ccccc2)[C@H]1/C=C/c1cccc(Cl)c1)c1ccccc1` was tested. Which growth did it give?
Answer: Its growth is 1.45% (active).

From PubChem BioAssay (NCI)
